Most compounds without a hit are left out; they make up all but 5.5% or so of the library.
Mito fusion act – qHTS Assay for Small Molecule Inhibitors of Mitochondrial Division or Activators of Mitochondrial Fusion. hit rate 0.23% among 320,000. S. cerevisiae fusion-defective mutant growth rescue, CellTiterGlo 48 h. AID 485298, 2010. Potency, µM (doses to about 46.1 µM), actives largely listed as activators; further: nearly all actives have a fitted effect of over 45% in size
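S. cerevisiae fusion-defective temperature-sensitive mutants (e.g. fzo1-1, mgm1-5) grown 48 h at 37C in YPEG (ethanol/glycerol non-fermentable) medium with 23 nl compound per well; growth rescue read as CellTiterGlo luminescence.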
RORg inh – qHTS for inhibitors of ROR gamma transcriptional activity; Drosophila S2 Gal4-RORgamma UAS-luciferase reporter, 20 h; Potency, µM (series often up to 53.6 µM), usual class: inhibitors; hit rate 5.4% among 310,000; further: nearly all actives have a fitted effect of over 60% in size
Target sequence (P51450 whole entry, looked up, the tested form may be a part): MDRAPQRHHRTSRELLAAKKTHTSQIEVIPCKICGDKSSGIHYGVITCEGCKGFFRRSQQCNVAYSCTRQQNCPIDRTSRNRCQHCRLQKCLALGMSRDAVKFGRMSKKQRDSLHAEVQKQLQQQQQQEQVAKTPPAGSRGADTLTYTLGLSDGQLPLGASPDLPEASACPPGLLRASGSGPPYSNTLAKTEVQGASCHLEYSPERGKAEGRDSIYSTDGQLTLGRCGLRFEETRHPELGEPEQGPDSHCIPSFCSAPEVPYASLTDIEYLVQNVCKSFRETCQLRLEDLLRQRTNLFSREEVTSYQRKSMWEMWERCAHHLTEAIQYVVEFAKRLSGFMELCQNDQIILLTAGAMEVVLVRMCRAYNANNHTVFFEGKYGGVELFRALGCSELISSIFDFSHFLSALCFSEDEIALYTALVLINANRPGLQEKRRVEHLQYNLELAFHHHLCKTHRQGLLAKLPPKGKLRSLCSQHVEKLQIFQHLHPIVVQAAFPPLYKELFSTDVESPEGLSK
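Using a luciferase readout, inhibitors were identified by reduced reporter activity in Drosophila cells coexpressing a copper-inducible Gal4–ROR gamma fusion and UAS-driven Photinus luciferase, incubated 20 hr after 700 uM copper sulfate.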
VP16 counter – VP16 counterscreen qHTS for inhibitors of ROR gamma transcriptional activity; Drosophila S2 Gal4-VP16 UAS-luciferase, luminescence, 20 h; Potency, µM (highest dose often 53.6 µM), usual class: inhibitors; hit rate 3.5% among 310,000; AID 2546, 2010;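 further: Gal4-VP16 expression switched on by copper sulfate through the metallothionein promoter; nearly all actives have a fitted effect of over 50% in size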
Integrin act MD – qHTS for Activators of Integrin-Mediated Alleviation for Muscular Dystrophy; alpha7betagal myoblasts, beta-gal FDG fluorescence, 48 h; hit rate 0.064% among 350,000; Potency, µM (doses to about 38.3 µM), hits mostly activators; further: nearly all actives have a fitted effect of over 60% in size
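alpha7betagal+/- myoblasts (passage 13, 250/well) treated 48 h at 37C with compounds at 1:260 dilution of DMSO stock. Lysed, then beta-galactosidase activity read as FDG fluorescence (ex 480/em 540) after 30 min, with pre-read for autofluorescence.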
uPA surface inh – qHTS for Inhibitors of Cell Surface uPA Generation; cell surface uPA generation assay, qHTS; Potency, µM (top dose mostly 38.3 µM), most hits filed as inhibitors; hit rate 0.31% among 330,000; AID 540303, 2011; active means well fitted inhibition curve with a large enough effect; inconclusive means small, poorly fitted or top-dose-only effect; inactive means no such curve, though single readings can be large or run the other way; tested in mouse RAW 264.7 cells; further: nearly all actives have a fitted effect of over 55% in size
Chronic BCR inh – qHTS Assay to Find Inhibitors of Chronic Active B-Cell Receptor Signaling | Potency, µM (highest dose often 46.1 µM), most hits filed as inhibitors | hit rate 0.05% among 340,000 | ABC-DLBCL IkBa-CBG/CBR reporter, luminescence ratio, 4 h; active means well fitted inhibition curve with a large enough effect in the signal ratio, with a control signal flat, not every such curve was filed as active; inconclusive means small, poorly fitted or top-dose-only effect, or effect the other way, or a change in a side signal; the % refers to the signal ratio
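TMD8 ABC-DLBCL cells carrying doxycycline-inducible green luciferase fused to IkappaBalpha plus unfused red luciferase were exposed to compounds (up to 46 uM) for 4 hrs at 37C. Activity came from the overlap-corrected green/red luminescence ratio.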
Each line names hits and unclear results; the compound was inactive in the other large screens; ! = a repeat was not active. Unless noted, the call rests on the fitted dose curve; in most records, active means well fitted curve in the direction sought with a large enough effect; inconclusive means small, poorly fitted or top-dose-only effect, or another doubt; inactive means no such curve, though single readings can be large; an effect the other way counts as inactive or inconclusive.

O=C(O)c1cc(NN=C2CCN(Cc3ccccc3)CC2)ccc1Cl	Chronic BCR inh inconclusive
N/C(=N\N=C\c1ccc2c(c1)OCO2)SC1CC(=O)N(c2ccc(C(=O)O)cc2)C1=O (stereo unspecified)	none
COc1ccc(OCC(=O)NCc2ccc3c(c2)CCN3C(=O)c2ccc(F)cc2)cc1	none (no result: Mito fusion act, RORg inh, VP16 counter, Integrin act MD, uPA surface inh)
Cc1ccsc1C(=O)NNC(=S)NC1CCCCC1	VP16 counter 11µM, Integrin act MD inconclusive, Chronic BCR inh inconclusive
Cc1cc(C)c(S(=O)(=O)Nc2cccc3cccnc23)c(C)c1	RORg inh 0.089µM, VP16 counter 0.32µM (no result: Mito fusion act, Integrin act MD, uPA surface inh, Chronic BCR inh)
CC(=O)c1cccc(NS(=O)(=O)c2ccc(-c3cnc(C4CC4)o3)cc2)c1	VP16 counter 8.9µM, uPA surface inh inconclusive
O=S(=O)(Nc1cccc2cccnc12)c1ccccc1O	RORg inh 2µM, VP16 counter 3.2µM (no result: Mito fusion act, Integrin act MD, uPA surface inh, Chronic BCR inh)
O=C(CCCN1C(=O)/C(=C/c2cccs2)SC1=S)NNC(=O)c1ccncc1	Chronic BCR inh inconclusive
CCc1cc(-c2n[nH]c(C)c2-c2nc3ccccc3s2)c(O)cc1OCC(=O)NN	Chronic BCR inh inconclusive
Cc1cc(C)nc(NN2C(=O)/C(=C/c3ccc(O)cc3)SC2=S)n1	none (no result: uPA surface inh)
COc1cccc(-n2c(-c3ccccc3)c[nH]c2=S)c1	RORg inh 11µM, VP16 counter 10µM, Chronic BCR inh inconclusive
CCC(C)C(=O)OC1CC(O)C=C2C=CC(C)C(CCC(O)CC(O)CC(=O)O)C21 (stereo unspecified)	none (no result: Mito fusion act, Integrin act MD, uPA surface inh, Chronic BCR inh)
Cc1ccc(CCNC(=O)c2ccc(CSCc3ccccc3Cl)o2)cc1	none (no result: Mito fusion act, RORg inh, VP16 counter, Integrin act MD, uPA surface inh)
Cc1ccc(C2CC(c3cccs3)=NN2C(=O)c2ccc(Br)o2)cc1 (stereo unspecified)	Mito fusion act 2.82µM, RORg inh inconclusive, VP16 counter inconclusive, Chronic BCR inh inconclusive
Cc1ccc(-n2cc(CN3CCN(Cc4nccn4C)CC3)c(-c3cccc(C)c3)n2)cc1	RORg inh 10µM, Chronic BCR inh inconclusive
COC(=O)[C@]1(C)N[C@H](c2ccc(-c3ccc(F)cc3)cc2)[C@@H]2C(=O)N(C)C(=O)[C@@H]21	none (no result: RORg inh, VP16 counter)
CCc1ccc(OCC2c3cc(OC)c(OC)cc3CCN2C(=S)NCCOC)cc1 (stereo unspecified)	none
O=C(/C=C\Nc1ccccn1)c1ccc(Cl)cc1	RORg inh 7.1µM, VP16 counter 10µM, uPA surface inh inconclusive, Chronic BCR inh inconclusive
Clc1ccc(/C=N/Nc2nnc(-c3ncc[nH]3)c3ccccc23)cc1	RORg inh 1.3µM, VP16 counter 3.2µM (no result: uPA surface inh)
COc1ccc(-n2nc([N+](=O)[O-])c(=NCCc3ccccc3)n2O)cc1	uPA surface inh 10µM, Chronic BCR inh inconclusive
Cc1ccc(Cl)cc1N1CCN(S(=O)(=O)c2c(C)noc2C)CC1	Mito fusion act 18µM
COc1ccc(-c2nnc(SCC(=O)Nc3ccccc3OC)o2)cc1	Chronic BCR inh inconclusive
O=C(NCc1ccccc1)[C@]1(C(F)(F)F)C[C@H](CCCO)CCCO1	none (no result: Mito fusion act, Integrin act MD, uPA surface inh, Chronic BCR inh)
CCN(C(=S)NCc1ccccc1)c1cccc2ccccc12	RORg inh 7.08µM, VP16 counter inconclusive
Cn1cc(/C=N/NC(=O)c2cccc([N+](=O)[O-])c2)c2ccccc21	RORg inh 0.501µM, VP16 counter inconclusive
CCCC/C(O)=C1\C(=O)CC(C)(C)CC1=Nc1ccccc1OC	none (no result: uPA surface inh)
CCCCNC(=S)N=Nc1c(O)n(Cc2ccccc2)c2ccccc12	RORg inh 6.3µM, VP16 counter 6.3µM
COc1ccc(CC(=O)Nc2c3c(nn2C(C)(C)C)CS(=O)(=O)C3)cc1OC	none
CCOc1ccc(Cc2nccc3cc(OCC)c(OCC)cc23)cc1OCC	VP16 counter 15.8µM! (no result: Mito fusion act, Integrin act MD, uPA surface inh, Chronic BCR inh)
O=Nc1c(O)n(Cc2cccc(Cl)c2)c2ccccc12	Chronic BCR inh inconclusive
Cc1ccc(CC2S/C(=N/c3ccccn3)NC2=O)cc1 (stereo unspecified)	RORg inh 2.82µM, VP16 counter 3.55µM
CN1/C(=C\C(=O)COC(=O)CN2C(=O)C3CC=CCC3C2=O)C(C)(C)c2ccccc21 (stereo unspecified)	RORg inh inconclusive, VP16 counter 4.47µM
O=C(CCCN1C(=O)/C(=C/c2ccccc2Cl)SC1=S)NNC(=O)c1ccncc1	RORg inh inconclusive, VP16 counter 10µM, Chronic BCR inh inconclusive
COc1ccc(N2CCN(C(=S)Nc3cccc(C)c3)CC2)cc1	RORg inh inconclusive
CCc1cnc2c(c1SC(C(C)=O)C(=O)N(C)C)c(=O)n(C)c(=O)n2C (stereo unspecified)	none (no result: Mito fusion act, RORg inh, VP16 counter, Integrin act MD, uPA surface inh)
Cc1ccccc1CN1C(=O)c2ccccc2Sc2ccc(C(=O)NCCc3ccccc3)cc21	none (no result: Mito fusion act, RORg inh, VP16 counter, Integrin act MD, uPA surface inh)
Cc1ccc(CNc2ncnc3ccc(-c4c(C)noc4C)cc23)cc1	none (no result: Mito fusion act, Integrin act MD, uPA surface inh, Chronic BCR inh)
COc1ccccc1C(=O)NCCN1CCCC1	none (no result: Mito fusion act, RORg inh, VP16 counter, uPA surface inh, Chronic BCR inh)
COCCn1c(C)cc(C(=O)CSc2nnc(C)s2)c1C	RORg inh 0.71µM, VP16 counter 1µM (no result: Chronic BCR inh)
Nc1cccc(-c2nc3ccc(N)cc3s2)c1	RORg inh 3.55µM, VP16 counter inconclusive, Chronic BCR inh inconclusive
O=[N+]([O-])c1cccc(-c2ccc(/C=N/NC(=S)Nc3ccccc3)o2)c1	RORg inh 0.0891µM, VP16 counter 2.51µM, Chronic BCR inh inconclusive
CN(C)c1ccc(C(=O)Nc2cccc(S(=O)(=O)NC3=NCCCCC3)c2)cc1	uPA surface inh inconclusive, Chronic BCR inh inconclusive (no result: RORg inh, VP16 counter)

Assay outcomes as filed in PubChem.
